CHO-K1 Ca ag: counter-screen for M1 agonists: effect in parental CHO-K1 cells | Fluo-8 calcium fluorescence; scaled to maximal ATP response, vehicle zero | activation, % at 3 µM | 360,000 tested, 0.48% active | AID 602248, 2012; in the data active = activation above about 15%;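 note: untransfected CHO-K1 host cells lacking M1 receptor as counterscreen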
CHO-K1 Ca PAM: nonselective calcium activators in parental CHO-K1 cells, primary screen, counter-screen for M1 PAM project, cell-based, Fluo-8 calcium fluorescence, full deck, 1536-well; ATP EC20; 0% at ATP EC20, 100% at ATP max; activation, % at 3 µM; 360,000 tested, 0.02% active; AID 602247, 2012;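 active = activation above the run cutoff, the mean activation of all test compounds plus 3 SD, cut at about 40% in these data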;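 note: peak over basal fluorescence ratio in a 140 s read after ATP addition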
CHRM1 antagonist: human M1 muscarinic receptor antagonists, primary screen, CHO-K1 cells, Fluo-8 calcium fluorescence, 1536-well. Muscarinic acetylcholine receptor M1 (Homo sapiens), P11229. CHO-K1 hM1, ACh EC80 antagonist. inhibition, % at 3 µM. 360,000 tested, 1.3% active. AID 588852, 2011;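 active = percent inhibition above its own plate's cutoff, namely the mean of that plate's compound wells plus 3 SD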;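 note: peak over basal fluorescence ratio during 140 s after agonist addition; 0% = ACh EC80 plus DMSO and 100% = DMSO alone without agonist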
Target sequence (P11229 whole entry, looked up): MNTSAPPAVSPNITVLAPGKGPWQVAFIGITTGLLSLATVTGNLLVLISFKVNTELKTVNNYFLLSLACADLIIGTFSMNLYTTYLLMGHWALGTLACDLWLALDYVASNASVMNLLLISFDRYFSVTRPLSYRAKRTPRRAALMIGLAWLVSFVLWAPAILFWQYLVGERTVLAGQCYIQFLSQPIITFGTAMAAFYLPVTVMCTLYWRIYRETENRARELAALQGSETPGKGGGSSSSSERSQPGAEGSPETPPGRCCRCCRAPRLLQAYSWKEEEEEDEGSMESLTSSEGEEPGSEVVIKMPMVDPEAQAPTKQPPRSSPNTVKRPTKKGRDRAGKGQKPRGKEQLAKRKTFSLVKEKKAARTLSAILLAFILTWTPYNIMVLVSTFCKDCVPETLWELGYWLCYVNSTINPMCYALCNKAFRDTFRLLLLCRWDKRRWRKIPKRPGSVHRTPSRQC
M1 ag: human M1 muscarinic receptor agonists, primary screen, Fluo-8 calcium fluorescence, CHO-K1 cells, HTS. Muscarinic acetylcholine receptor M1 (Homo sapiens), P11229. CHO-K1 hM1, agonist mode; 0% DMSO, 100% acetylcholine EC100. activation, % at 3 µM. 360,000 tested, 0.33% active;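 active = activation above the run's mean compound activation plus 3 SD, cut at about 16% in these data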;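 note: peak over basal fluorescence ratio within a 140 s kinetic read after compound addition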
CHO-K1 Ca antag: counter-screen for M1 antagonists: effect in parental CHO-K1 cells | AID 602250 | ATP-induced calcium, Fluo-8 fluorescence | inhibition, % at 3 µM | 360,000 tested, 0.6% active;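 active = inhibition above a per-plate cutoff, the plate's mean sample inhibition plus 3 SD, cut at about 24% in these data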;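 note: 0% = DMSO plus EC80 ATP and 100% = DMSO alone without ATP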
CHRM1 PAM: human M1 muscarinic receptor positive allosteric modulators, primary screen, CHO-K1 cells, Fluo-8 calcium fluorescence, 1536-well; Muscarinic acetylcholine receptor M1 (Homo sapiens), P11229; CHO-K1 hM1, ACh EC20; 0% = ACh EC20, 100% = maximal ACh; activation, % at 3 µM; 360,000 tested, 0.088% active; in the data active = activation above about 19%, passing the limit was not always enough
Active calls of the source: *. Sampled rows, rich in hits. Any-hit rate of the full collection: about 2.3%.

SMILES	CHO-K1 Ca ag	CHO-K1 Ca PAM	CHRM1 antagonist	M1 ag	CHO-K1 Ca antag	CHRM1 PAM
O=C(COc1ccc(Cl)cc1)Nc1cc(NC(=O)COc2ccc(Cl)cc2)cc(C(=O)O)c1	3	14	-10	-4	-1	11
O=C(c1cc2cc(F)ccc2[nH]1)N(Cc1cccnc1)CC1CCCN(C2CCCCC2)C1 (stereo not drawn)	0	0	35*	-6	-5	-21
CSc1nc2nc(Cl)c(Cl)nc2[nH]1	2	10	-8	1	-8	0
O=S(=O)(NCCCCCNS(=O)(=O)c1ccccc1)c1ccccc1	4	-9	-11	4	24*	-5
CN(C)C(C)(C)C#CCC(c1ccccc1)c1ccccc1	2	5	87*	-7	-4	-25
CNc1nc(NCc2ccccc2)c2sccc2n1	6	-9	8	2	-5	-4
CC1C(=O)Nc2ccc(S(=O)(=O)N3CCCCCC3)cc21 (stereo not drawn)	0	4	-7	-4	-17	6
CN(C)CCOC(=O)C1(c2ccccc2)CCOCC1	0	10	23*	-6	-5	-24
O=C(O)c1ccc2c3c(cccc13)C(=O)N(c1ccccc1)C2=O	1	22	-8	-8	-2	13
S=C(NCC1CCCO1)Nc1cc(Cl)c(Cl)cc1Cl (stereo not drawn)	2	2	2	-3	-17	-2
Cc1onc(-c2ccccc2Cl)c1C(=O)OCC(=O)N1CCN(c2ccccc2)CC1	-1	-25	10	-3	0	-1
CC[n+]1c(/C=C2\Sc3ccccc3N2C)ccc2cccc(C)c21	19*	8	54*	22*	31*	-11
COCCCNc1ccn2nc(-c3ccccc3)cc2n1	1	2	-17	-2	-1	5
CCN(CC)CCNC(=O)c1ccc(NC(=O)c2cc(S(=O)(=O)N3CCCCC3)ccc2C)cc1	2	8	94*	-8	-16	-26
COc1ccc(C(=O)NC(C)c2nnc(SCC(=O)NC3CCCC3)n2C)cc1 (stereo not drawn)	0	-6	4	-3	-2	0
CCOC(=O)C1CCN(C2CCN(Cc3nc(-c4ccccc4)no3)CC2)CC1	1	-2	-6	-13	5	0
COc1ccc2c(c1)CCN(C(=O)CCl)C2C1C(=O)CCCC1=O (stereo not drawn)	0	-12	13	25*	13	-18
Cc1cccc(NC(=O)CCc2ccc(S(=O)(=O)NC3CCCCC3)cc2)c1	1	-4	8	0	14	1
Nc1nccnc1C(=O)OCC(=O)NCCc1ccc(S(N)(=O)=O)cc1	0	12	-9	-3	2	3
COc1ccc(C2SCC(=O)N2c2ccc(OC)cc2)cc1 (stereo not drawn)	0	-18	-4	-3	2	7
O=C(CCl)N(c1ccccc1)C1CCS(=O)(=O)C1 (stereo not drawn)	23*	13	11	-3	13	-3
CC(Oc1cccc(Cl)c1)C(=O)Nc1ccc(S(=O)(=O)N(C)C2CCN(C)CC2)cc1 (stereo not drawn)	9	13	3	7	-6	8
Cc1ccc(NC(=O)C2CCN(S(=O)(=O)c3ccc4c(c3)NC(=O)C(C)S4)CC2)cc1C (stereo not drawn)	10	-18	36	0	19	-12
O=c1[nH]c2cc(Cl)c(Br)cc2o1	16*	15	-7	4	-3	3
NNC(=O)[C@H](Cc1ccccc1)NC(=O)Nc1ccc2c(c1)OCCO2	0	-13	36*	-7	-4	-22
SMILES	CHO-K1 Ca ag	CHO-K1 Ca PAM	CHRM1 antagonist	M1 ag	CHO-K1 Ca antag	CHRM1 PAM
COc1cccc(C(=O)N(C)Cc2c(C)nn(C3CCS(=O)(=O)C3)c2C)c1 (stereo not drawn)	0	-14	8	0	7	2
COC(=O)c1ccc(S(=O)(=O)NC(C)(C)C)n1C	1	10	-7	0	-11	4
CC(CNS(=O)(=O)c1ccc2c(c1)NC(=O)CCS2)c1ccccc1 (stereo not drawn)	18*	5	-5	0	2	2
Cc1cccc(NC(=S)N(CCCN2CCCC2)Cc2cccn2Cc2ccc(Cl)cc2)c1	17*	13	11	0	0	-4
O=C(NCC1CCN(Cc2ccc(F)cc2)CC1)C1CCCN(c2ncnc3c2nc2n3CCCCC2)C1 (stereo not drawn)	0	8	70*	-6	-9	-22
CC(N)c1csc(Nc2nncc3ccccc23)n1 (stereo not drawn)	3	11	102*	-9	0	9
Cc1nn(Cc2ccc(Cl)c(Cl)c2)c(C)c1NC(=O)c1cc(CC(C)C)on1	6	8	29*	-8	2	-21
CC(C)Oc1ccc(Cn2c(-c3ccco3)n[nH]c2=S)cc1	2	18	29*	-4	-6	-22
Cc1cc(NS(=O)(=O)c2ccc(NC(=O)c3c(F)c(F)c(F)c(F)c3F)cc2)nc(C)n1	1	11	-12	-2	-4	8
CCN(CC)c1ccc(NC(=O)COC(=O)C2CCN(c3ccc(C(F)(F)F)cn3)CC2)cc1	1	16	-11	-4	7	9
CN1/C(=C\C(=O)c2cncc(Br)c2)C(C)(C)c2ccccc21	1	-16	14	-7	24*	-12
CC(C)c1ccc(NC(=O)[C@@H](C)NC(=O)[C@@H]2Cc3ccccc3CN2)cc1	1	16	37*	-5	-17	-23
Cc1cc(C)n2nc(C(=O)OCC(=O)Nc3ccc(C)c(S(=O)(=O)N4CCOCC4)c3)nc2n1	0	2	-7	-1	9	15
COc1ccc(Cn2c(CCC(=O)NCCC(C)C)nc3ncccc3c2=O)cc1	0	-11	-1	-1	8	20
Cc1c(Cl)ccc2c1NC(=O)[C@]21N[C@@H](Cc2ccccc2)[C@H]2C(=O)N(c3ccc(F)cc3)C(=O)[C@H]21	8	16	12	17*	-13	1
CCc1ccc(N2CC(C(=O)OCC(=O)N(CC)c3c(N)n(Cc4ccccc4)c(=O)[nH]c3=O)CC2=O)cc1 (stereo not drawn)	4	5	0	-1	-14	8
CCc1ccc(NC(=O)c2ccc3c(=O)n4c(nc3c2)CCCCC4)cc1	4	-4	7	-2	7	-6
CCN(CC)CC(=O)N1N=C(c2cccs2)CC1c1ccco1 (stereo not drawn)	0	-6	51*	-5	0	-21
Cc1ccc2cccc(OC(=O)c3c(F)cccc3Cl)c2n1	0	6	-6	-6	3	1

From PubChem
